From the supplement of paper PMC9262897, “Low-cost anti-mycobacterial drug discovery using engineered E. coli” (Nature Communications, 2022)
Where a name gives a salt, the structure may show the parent alone. ± gives the standard deviation of the averaged measurements.

Tested on: E. coli TESEC Mtb DapB
Assay: growth (OD600 after 10 h); higher = more growth (less inhibition)
Details: arabinose induction (level): High; compound 0.1 mM; raw OD600 reference: median of DMSO wells […], cell-free background 0.041
Protocol: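 TESEC E. coli strains in which the native enzyme is deleted and replaced by arabinose-inducible Mtb Asd, DapB, CysH or TrpD, each grown in its selective medium. Strains were screened against the Prestwick library at 0.1 mM and 1% DMSO in 384-well format at low and high arabinose induction. Growth is read as OD600 after 10 h in triplicate.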

SMILES	growth
O=C(O)CCc1nc(-c2ccccc2)c(-c2ccccc2)o1 [Oxaprozin]	0.139 ± 0.0021
Cc1nc2ccccn2c(=O)c1CCN1CCC(C(=O)c2ccc(F)cc2)CC1 [Pirenperone]	0.223 ± 0.0088
CCOC(=O)C1=C(C)NC(C)=C(C(=O)OC)C1c1cccc([N+](=O)[O-])c1 (stereo not given) [Nitrendipine]	0.217 ± 0.016
CC[N+](C)(C)c1cccc(O)c1 [Edrophonium chloride]	0.203 ± 0.017
N/C(=N\C(=O)c1nc(Cl)c(N)nc1N)NCc1ccccc1 [Benzamil hydrochloride]	0.213 ± 0.023
Cc1cccc(C)c1NC(=O)C(C)N (stereo not given) [Tocainide hydrochloride]	0.232 ± 0.038
CC(c1cc2ccccc2s1)N(O)C(N)=O (stereo not given) [Zileuton]	0.216 ± 0.029
NC(Cc1cc(I)c(Oc2cc(I)c(O)c(I)c2)c(I)c1)C(=O)O (stereo not given) [Thyroxine (L)]	0.206 ± 0.008
CCCCCCCN(CC)CCCC(O)c1ccc(NS(C)(=O)=O)cc1 (stereo not given) [Ibutilide fumarate]	0.197 ± 0.027
COC(=O)C1=C(C)NC(C)=C(C(=O)OC(C)C)C1c1cccc2nonc12 (stereo not given) [Isradipine]	0.19 ± 0.019
NS(=O)(=O)c1cc2c(cc1Cl)N=C(CSCc1ccccc1)NS2(=O)=O [Benzthiazide]	0.194 ± 0.016
Clc1ccc(Nc2nnc(Cc3ccncc3)c3ccccc23)cc1 [Vatalanib]	0.203 ± 0.081
CC(=O)OCC(=O)[C@@]12N=C(C)O[C@@H]1C[C@H]1[C@@H]3CCC4=CC(=O)C=C[C@]4(C)[C@H]3[C@@H](O)C[C@@]12C [Deflazacort]	0.186 ± 0.0061
Nc1nc2n[nH]nc2c(=O)[nH]1 [Azaguanine-8]	0.235 ± 0.032
COC(c1ccccc1)(c1ccccc1)[C@H](Oc1nc(C)cc(C)n1)C(=O)O [Ambrisentan]	0.191 ± 0.016
C[N+]1(C)CCC(=C(c2ccccc2)c2ccccc2)CC1 [Diphemanil methylsulfate]	0.187 ± 0.015
NC(=O)c1cc[n+](CC2=C(C(=O)[O-])N3C(=O)[C@@H](NC(=O)[C@@H](c4ccccc4)S(=O)(=O)O)[C@H]3SC2)cc1 [Cefsulodin sodium salt]	0.211 ± 0.013
Nc1nnc(-c2cccc(Cl)c2Cl)c(N)n1 [Lamotrigine]	0.213 ± 0.015
c1coc(CNc2ncnc3nc[nH]c23)c1 [6-Furfurylaminopurine]	0.209 ± 0.011
CN(C)CCCN1c2ccccc2CCc2ccc(Cl)cc21 [Clomipramine hydrochloride]	0.0466 ± 0.00055

Same assay, conditions: arabinose induction (level): Low; compound 0.1 mM; raw OD600 reference: median of DMSO wells 0.227, cell-free background 0.041

SMILES	growth
O=C(O)CCc1nc(-c2ccccc2)c(-c2ccccc2)o1 [Oxaprozin]	0.152 ± 0.0088
Cc1nc2ccccn2c(=O)c1CCN1CCC(C(=O)c2ccc(F)cc2)CC1 [Pirenperone]	0.23 ± 0.037
CCOC(=O)C1=C(C)NC(C)=C(C(=O)OC)C1c1cccc([N+](=O)[O-])c1 (stereo not given) [Nitrendipine]	0.215 ± 0.0092
CC[N+](C)(C)c1cccc(O)c1 [Edrophonium chloride]	0.27 ± 0.098
N/C(=N\C(=O)c1nc(Cl)c(N)nc1N)NCc1ccccc1 [Benzamil hydrochloride]	0.232 ± 0.013
Cc1cccc(C)c1NC(=O)C(C)N (stereo not given) [Tocainide hydrochloride]	0.244 ± 0.06
CC(c1cc2ccccc2s1)N(O)C(N)=O (stereo not given) [Zileuton]	0.216 ± 0.017
NC(Cc1cc(I)c(Oc2cc(I)c(O)c(I)c2)c(I)c1)C(=O)O (stereo not given) [Thyroxine (L)]	0.243 ± 0.013
CCCCCCCN(CC)CCCC(O)c1ccc(NS(C)(=O)=O)cc1 (stereo not given) [Ibutilide fumarate]	0.243 ± 0.019
COC(=O)C1=C(C)NC(C)=C(C(=O)OC(C)C)C1c1cccc2nonc12 (stereo not given) [Isradipine]	0.21 ± 0.011
NS(=O)(=O)c1cc2c(cc1Cl)N=C(CSCc1ccccc1)NS2(=O)=O [Benzthiazide]	0.21 ± 0.012
Clc1ccc(Nc2nnc(Cc3ccncc3)c3ccccc23)cc1 [Vatalanib]	0.15 ± 0.015
CC(=O)OCC(=O)[C@@]12N=C(C)O[C@@H]1C[C@H]1[C@@H]3CCC4=CC(=O)C=C[C@]4(C)[C@H]3[C@@H](O)C[C@@]12C [Deflazacort]	0.23 ± 0.013
Nc1nc2n[nH]nc2c(=O)[nH]1 [Azaguanine-8]	0.26 ± 0.084
COC(c1ccccc1)(c1ccccc1)[C@H](Oc1nc(C)cc(C)n1)C(=O)O [Ambrisentan]	0.234 ± 0.021
C[N+]1(C)CCC(=C(c2ccccc2)c2ccccc2)CC1 [Diphemanil methylsulfate]	0.25 ± 0.028
NC(=O)c1cc[n+](CC2=C(C(=O)[O-])N3C(=O)[C@@H](NC(=O)[C@@H](c4ccccc4)S(=O)(=O)O)[C@H]3SC2)cc1 [Cefsulodin sodium salt]	0.245 ± 0.015
Nc1nnc(-c2cccc(Cl)c2Cl)c(N)n1 [Lamotrigine]	0.132 ± 0.0074
c1coc(CNc2ncnc3nc[nH]c23)c1 [6-Furfurylaminopurine]	0.221 ± 0.024
CN(C)CCCN1c2ccccc2CCc2ccc(Cl)cc21 [Clomipramine hydrochloride]	0.0467 ± 0.00083
